The target in one assay is Albumin (Bos taurus) (UniProt P02769). As to the kind of experiment: bovine serum albumin binders on microarray, profiling panel, artefact control for SMM control protein annotation, biochemical, small-molecule microarray, Alexa647 label, 635/667 nm fluorescence (AID 1118).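 Note: score merges 667 nm emission intensity and signal-to-noise per printed compound spot.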 Conditions: BSA-A647 binding, fluorescence 635 nm, higher = more signal.
Assay [1] is described as follows: small-molecule microarray binders of probe aXIP, primary screen, biochemical, NeuroSMM set, 635/667 nm fluorescence (AID 1119).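 Note: probe is the protein aXip251-270 applied at 1 µg/mL to compound-printed slides; binding of probe to printed compounds measured as 667 nm fluorescence plus signal to noise.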 Conditions: higher = more signal, called active from +8 up or from −8 down.
Assay [2] is described as follows: small-molecule binders of probe aNOTCH3, primary screen, biochemical, small-molecule microarray, 635/667 nm fluorescence (AID 1120).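 Note: probe is a biotin-tagged antibody raised against NOTCH3 rather than NOTCH3 protein; score merges spot fluorescence near 667 nm with spot signal to noise.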 Conditions: higher = more signal.
Assay [3] can be described thus: small-molecule binders of probe aNOTCH2, primary screen, biochemical, small-molecule microarray, 635/667 nm fluorescence (AID 1121).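 Note: score merges feature fluorescence read at 667 nm with its signal to noise.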 Conditions: higher = more signal.
For assay [4], the target named is Carbonic anhydrase 2 (Homo sapiens) (UniProt P00918). As to the kind of experiment: CAII small-molecule binders, profiling panel, biochemical, small-molecule microarray, Alexa647-labelled CAII (AID 1122). Conditions: CAII-A647 binding fluorescence, higher = more signal.
Assay [5] in a line: COS7 lysate on small-molecule microarray, probe aHis, 635 nm (AID 1123).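 Note: z-score combines 667nm fluorescence intensity with signal-to-noise per printed compound spot.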 Conditions: COS7 cell lysate, fluorescence, higher = more signal.
Assay [6] can be described thus: compound binding in COS7 lysate, probe aLAP1, primary screen, cell lysate, small-molecule microarray (AID 1124).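 Note: lysate comes from COS7 cells expressing LAP1 and is applied at 0.3 µg/mL; score merges spot fluorescence near 667 nm with signal-to-noise over triplicate slides.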 To be noted: probe aLAP1, fluorescence, higher = more signal.
Another assay concerns Sam68 (KHDRBS1). As to the kind of experiment: Sam68 small-molecule binders, primary screen, biochemical, small-molecule microarray, 635 nm fluorescence (AID 1125).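 Note: score merges 667 nm channel intensity with signal to noise over triplicate slides.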 Conditions: small-molecule microarray binding, higher = more signal.
For assay [7], the system named is Chordin-like protein 2 (CHRDL2). As to the kind of experiment: CHRDL2 small-molecule binders, primary screen, biochemical, small-molecule microarray, 635 nm fluorescence (AID 1126).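 Note: printed compound slides probed with Chrdl2 protein at 4 µg/mL for 1 h at 4 C; score merges 667 nm emission intensity with signal to noise over three replicate slides.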 Conditions: small-molecule microarray binding, fluorescence 635 nm; higher = more signal.
Assay [8] addresses Concanavalin-A (Canavalia ensiformis) (UniProt P02866). Description: ConA small-molecule binders, primary screen, artefact control for SMM control protein annotation, biochemical, small-molecule microarray, Alexa647 label, 635 nm (AID 1127).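 Note: z combines 667 nm emission intensity with signal-to-noise across three replicate slides.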 Conditions: ConA-A647 binding fluorescence, higher = more signal.
Assay [9] can be described thus: anti-His antibody binders, primary screen, artefact control for SMM control protein annotation, biochemical, small-molecule microarray, 635 nm fluorescence (AID 1128).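 Note: score merges feature fluorescence with signal-to-noise for each printed compound spot.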 Conditions: anti-His Alexa647 antibody binding, higher = more signal.
The test system of assay [10] is Human papillomavirus type 1a E7 protein (residues 1-88). Description: HPV1a E7 small-molecule binders, primary screen, biochemical, small-molecule microarray, residues 1-88, 635 nm (AID 1129). Conditions: small-molecule microarray binding, fluorescence 635 nm; higher = more signal.
The target of assay [11] is Focal adhesion kinase 1 (Homo sapiens) (UniProt Q05397). As to the kind of experiment: small-molecule microarray binders of FAK, primary screen, biochemical, 635/667 nm fluorescence, BSA, DTT (AID 1130).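 Note: composite of spot emission at 667 nm and signal to noise over triplicate slides.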 Conditions: PTK2 binding, 635 nm fluorescence, higher = more signal.
Assay [12] deals with Fibrinogen (Alexa647-labelled). Description: fibrinogen binders on compound microarrays, profiling panel, artefact control for SMM control-protein annotation, biochemical, small-molecule microarray, 635/667 nm fluorescence (AID 1131).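 Note: z-score merges 667 nm fluorescence with per-spot signal-to-noise over triplicate slides.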 Conditions: fibrinogen-A647 binding fluorescence, higher = more signal.
Assay [13] has as its target Follistatin (Homo sapiens) (UniProt P19883). Description: follistatin binders on small-molecule microarrays, primary screen, biochemical, small-molecule microarray, 635/667 nm fluorescence (AID 1132). Conditions: FST binding, 635 nm fluorescence, higher = more signal.
In assay [14] the target is Fibroblast growth factor 2 (Homo sapiens) (UniProt P09038). Description: FGF2 binders on small-molecule microarrays, primary screen, biochemical, small-molecule microarray, 635/667 nm fluorescence (AID 1133). To be noted: small-molecule microarray binding, FGF2, fluorescence 635/667; higher = more signal.
Assay [15] is described as follows: mitochondrial membrane potential change in A549 cells, profiling panel, cell-based, JC-1 fluorescence, basal, 24 h, 100 nL (AID 1138).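 Note: A549 lung adenocarcinoma cells under basal conditions with no added stimulus; test concentration not given here.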 To be noted: higher = more signal.
The next assay has as its system Lefty1. Description: Lefty1 binders on small-molecule microarrays, primary screen, biochemical, small-molecule microarray, 635/667 nm fluorescence (AID 1139). Conditions: small-molecule microarray binding, fluorescence 635/667; higher = more signal.
The subject of assay [16] is wheat germ agglutinin (Triticum aestivum), Alexa647-labelled. Description: wheat germ agglutinin binders on compound microarrays, profiling panel, artefact control for SMM control-protein annotation, biochemical, small-molecule microarray, 635/667 nm fluorescence (AID 1140).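 Note: score merges 667 nm feature emission with signal to noise over triplicate slides.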 To be noted: WGA-A647 binding, 635 nm fluorescence, higher = more signal.
Assay [17] deals with Luciferin 4-monooxygenase (Photinus pyralis) (UniProt P08659). Description: firefly luciferase enzyme inhibitors, primary screen, biochemical, luminescence, purified enzyme, 2006 set (AID 1141).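 Note: cell-free assay with purified firefly luciferase at 100 ng per well in PBS; test concentration not given here.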 To be noted: SteadyGlo luminescence, 30 min, higher = more signal, called active from +8 up or from −8 down.

The values that follow come from PubChem BioAssay.

Active and inactive are the calls of the source.

Chain of Luciferin 4-monooxygenase (Photinus pyralis) (P08659 whole entry, looked up): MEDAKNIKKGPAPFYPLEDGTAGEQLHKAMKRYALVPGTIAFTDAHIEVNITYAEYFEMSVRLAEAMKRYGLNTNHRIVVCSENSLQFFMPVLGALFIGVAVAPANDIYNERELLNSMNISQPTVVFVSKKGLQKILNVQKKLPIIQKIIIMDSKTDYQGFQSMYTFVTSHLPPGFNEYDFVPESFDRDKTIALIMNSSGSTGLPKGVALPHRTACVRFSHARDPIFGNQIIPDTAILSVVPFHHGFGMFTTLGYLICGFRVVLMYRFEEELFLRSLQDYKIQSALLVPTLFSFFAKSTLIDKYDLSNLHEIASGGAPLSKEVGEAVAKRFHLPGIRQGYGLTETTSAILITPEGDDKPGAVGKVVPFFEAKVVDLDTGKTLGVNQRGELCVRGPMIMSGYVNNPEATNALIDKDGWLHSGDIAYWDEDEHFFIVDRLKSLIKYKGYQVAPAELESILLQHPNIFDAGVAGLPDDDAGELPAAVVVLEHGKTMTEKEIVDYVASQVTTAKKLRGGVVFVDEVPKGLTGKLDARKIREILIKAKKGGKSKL
Chain of Follistatin (Homo sapiens) (P19883 whole entry, looked up): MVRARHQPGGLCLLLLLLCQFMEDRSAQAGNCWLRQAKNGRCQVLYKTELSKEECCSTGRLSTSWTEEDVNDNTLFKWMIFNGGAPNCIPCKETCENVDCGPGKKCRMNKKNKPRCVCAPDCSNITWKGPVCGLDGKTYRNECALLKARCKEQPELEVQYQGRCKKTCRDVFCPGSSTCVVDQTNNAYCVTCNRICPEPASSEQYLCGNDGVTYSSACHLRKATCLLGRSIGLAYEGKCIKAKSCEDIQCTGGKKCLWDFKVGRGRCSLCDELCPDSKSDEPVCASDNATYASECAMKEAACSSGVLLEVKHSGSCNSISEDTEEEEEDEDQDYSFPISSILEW
Chain of Albumin (Bos taurus) (P02769 whole entry, looked up): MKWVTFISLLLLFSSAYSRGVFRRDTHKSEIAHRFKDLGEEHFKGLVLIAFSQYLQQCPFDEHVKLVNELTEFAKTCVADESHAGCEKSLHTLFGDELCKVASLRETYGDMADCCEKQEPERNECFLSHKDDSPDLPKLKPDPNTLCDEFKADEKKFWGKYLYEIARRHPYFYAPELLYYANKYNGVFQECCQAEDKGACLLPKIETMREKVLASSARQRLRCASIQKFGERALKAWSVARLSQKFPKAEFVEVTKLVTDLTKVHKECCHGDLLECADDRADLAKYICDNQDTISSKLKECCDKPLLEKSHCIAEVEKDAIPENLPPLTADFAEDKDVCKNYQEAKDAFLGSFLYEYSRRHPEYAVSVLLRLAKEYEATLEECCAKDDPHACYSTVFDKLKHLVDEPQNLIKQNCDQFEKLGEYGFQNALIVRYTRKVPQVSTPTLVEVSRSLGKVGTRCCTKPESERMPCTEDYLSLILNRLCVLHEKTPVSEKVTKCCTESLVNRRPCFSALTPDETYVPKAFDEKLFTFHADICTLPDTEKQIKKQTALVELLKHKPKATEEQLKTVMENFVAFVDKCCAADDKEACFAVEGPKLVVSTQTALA
Chain of Concanavalin-A (Canavalia ensiformis) (P02866 whole entry, looked up): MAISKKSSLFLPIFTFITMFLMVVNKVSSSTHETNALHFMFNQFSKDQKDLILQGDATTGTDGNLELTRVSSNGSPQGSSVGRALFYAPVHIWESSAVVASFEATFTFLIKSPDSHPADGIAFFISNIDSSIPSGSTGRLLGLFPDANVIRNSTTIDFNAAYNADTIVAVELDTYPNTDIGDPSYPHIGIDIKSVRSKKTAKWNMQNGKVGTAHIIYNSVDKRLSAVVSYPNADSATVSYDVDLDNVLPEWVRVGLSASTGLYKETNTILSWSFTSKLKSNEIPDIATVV
Chain of Fibroblast growth factor 2 (Homo sapiens) (P09038 whole entry, looked up): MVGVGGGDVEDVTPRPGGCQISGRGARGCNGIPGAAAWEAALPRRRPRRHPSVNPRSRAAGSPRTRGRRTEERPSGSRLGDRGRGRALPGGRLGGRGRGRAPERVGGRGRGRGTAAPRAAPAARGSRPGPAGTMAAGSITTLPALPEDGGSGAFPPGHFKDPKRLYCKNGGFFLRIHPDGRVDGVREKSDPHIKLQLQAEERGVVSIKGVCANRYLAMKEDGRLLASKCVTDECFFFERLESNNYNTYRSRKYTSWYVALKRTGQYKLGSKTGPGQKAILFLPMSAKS
Chain of Focal adhesion kinase 1 (Homo sapiens) (Q05397 whole entry, looked up): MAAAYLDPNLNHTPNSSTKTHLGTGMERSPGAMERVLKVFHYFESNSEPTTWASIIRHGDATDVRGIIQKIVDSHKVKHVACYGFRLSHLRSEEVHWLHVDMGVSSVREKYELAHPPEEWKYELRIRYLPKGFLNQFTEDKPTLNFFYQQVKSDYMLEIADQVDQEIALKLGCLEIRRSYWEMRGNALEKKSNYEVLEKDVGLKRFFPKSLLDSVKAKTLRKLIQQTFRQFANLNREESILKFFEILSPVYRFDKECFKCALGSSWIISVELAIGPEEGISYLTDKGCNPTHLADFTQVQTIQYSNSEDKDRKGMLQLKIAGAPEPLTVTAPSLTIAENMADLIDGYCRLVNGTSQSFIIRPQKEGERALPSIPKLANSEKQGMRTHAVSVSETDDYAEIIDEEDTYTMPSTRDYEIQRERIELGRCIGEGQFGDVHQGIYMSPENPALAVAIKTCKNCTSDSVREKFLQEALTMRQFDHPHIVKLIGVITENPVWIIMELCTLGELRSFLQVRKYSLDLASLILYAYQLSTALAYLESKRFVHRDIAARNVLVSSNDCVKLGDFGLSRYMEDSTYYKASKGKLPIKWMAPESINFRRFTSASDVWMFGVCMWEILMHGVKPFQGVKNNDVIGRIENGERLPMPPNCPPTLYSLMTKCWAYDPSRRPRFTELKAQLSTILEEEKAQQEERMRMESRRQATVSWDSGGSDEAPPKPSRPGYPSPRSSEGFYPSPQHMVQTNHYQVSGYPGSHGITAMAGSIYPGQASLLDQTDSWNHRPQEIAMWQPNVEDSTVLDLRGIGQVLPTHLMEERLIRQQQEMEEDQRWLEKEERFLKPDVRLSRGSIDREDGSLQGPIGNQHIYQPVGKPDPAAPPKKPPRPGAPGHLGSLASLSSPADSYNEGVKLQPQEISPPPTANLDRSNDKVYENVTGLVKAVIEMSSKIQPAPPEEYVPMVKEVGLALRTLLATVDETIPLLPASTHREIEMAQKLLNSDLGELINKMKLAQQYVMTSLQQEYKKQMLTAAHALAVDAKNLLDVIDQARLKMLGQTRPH

Regarding `COc1cc(CO)cc(I)c1O[C@H]1C=C(C(=O)NCCO)C[C@@H](N(CC2CCCCC2)C(=O)c2cc3ccccc3oc2=O)[C@@H]1O`, the composite z-score in the assay with Albumin (Bos taurus) is -0.0129; in assay [2] it was 0.0158; in [3], -0.12; in [4] it was -0.0979; in assay [5], 0.14; in assay [6] it was 0.379. For the same molecule, the composite z-score was -0.461 with Sam68 (KHDRBS1); 0.538 in assay [7]; 0.358 in assay [8]; 0.309 in assay [9]; 0.238 in assay [10]; -0.071 in assay [11]. In addition, the composite z-score in [12] was found to be 1.02; in assay [13], 0.175; in [14], 1.17; in the assay with Lefty1 it was 0.275; in assay [16], 0.516. For the same molecule, in assay [1], the composite Z-score is 0.577 (inactive). The figures for the z-score in assay [15] and in [17] were 0.272 and -0.462 (inactive), respectively.

`C=CCC(OC(C)=O)[C@@H]1[C@@H](N(Cc2cccc3ccccc23)C(=O)Cc2ccc(F)cc2)c2cc(OCCCO)ccc2N1C(=O)Cc1ccc2ccccc2c1` (stereo not given in full): the composite z-score in the assay with Albumin (Bos taurus) is 0.0257; in assay [2], -0.0881; in [3], -0.0194; in assay [4], -0.117; in [5], 0.293; in [6], -0.27. Besides, the composite z-score in the assay on Sam68 (KHDRBS1) was -0.146; in assay [7], -0.214; in assay [8], -1.5; in [9], -0.404; in assay [10], -0.329; in [11] it was 0.317. Further, the composite z-score is -0.175 in [12]; 0.0802 in [13]; -0.391 in assay [14]; -0.258 with Lefty1; 0.191 in assay [16]. Also, the composite Z-score in assay [1] was -0.227 (inactive). For the same molecule, the z-score in [15] was 0.331; in assay [17], 0.693 (inactive).

Take `NC(=O)NCC#Cc1ccc2c(c1)[C@]1(C(=O)N2)[C@H](C(=O)N2CCCCCCC2)[C@H]2C(=O)O[C@H](c3ccccc3)[C@H](c3ccccc3)N2[C@@H]1c1ccccc1OCCO`: the composite z-score came to 0.408 with Albumin (Bos taurus); 1.43 in assay [2]; 0.985 in [3]; 0.953 in [4]; 4.03 in [5]; 1.26 in [6]. Also, the composite z-score turned out to be 1.31 in the assay on Sam68 (KHDRBS1); 1.56 in assay [7]; 1.11 in [8]; 1.03 in assay [9]; 1.27 in assay [10]; 2.88 in assay [11]. Further, the composite z-score in assay [12] was determined as 0.743; in assay [13], 1.51; in [14], 0.0779; in the assay on Lefty1, 1.32; in assay [16], 1.59. In addition, the composite Z-score in [1] was 4.79 (inactive). In addition, the values for the z-score in [15] and in [17] were 0.209 and -0.984 (inactive), respectively.

Turning to `CC(c1ccccc1)C(O)C1C=CC2C(=O)N(C)C(=O)C2N1N(c1ccccc1)c1ccccc1` (stereo not given), the composite z-score in the assay with Albumin (Bos taurus) turned out to be 0.867; in [2], 0.207; in [3] it was 0.0605; in assay [4], 0.507; in assay [5] it was 1.57; in assay [6] it was 0.19. Moreover, the composite z-score in the assay on Sam68 (KHDRBS1) is 0.431; in assay [7], -0.852; in assay [8], -0.597; in [9], 0.69; in assay [10] it was 0.919; in [11], 0.467. For the same molecule, the composite z-score is 0.948 in assay [12]; -0.19 in assay [13]; -0.377 in assay [14]; -0.617 in the assay on Lefty1; 1.18 in assay [16]. In assay [1], the composite Z-score is 0.543 (inactive). Further, the z-score was 0.755 in assay [15] and -0.273 (inactive) in assay [17].

On to `CN(C)CCCC[C@@H]1NC(=O)[C@@H]2C[C@H](C(=O)NCCCCCNC(=O)CS)[C@H](c3ccc(O)cc3)N2C1=O`, for which the composite z-score was 0.885 in the assay with Albumin (Bos taurus); 0.0261 in assay [2]; -0.0976 in [3]; 0.58 in assay [4]; 1.18 in [5]; 0.24 in assay [6]. For the same molecule, the composite z-score in the assay on Sam68 (KHDRBS1) was 0.697; in assay [7] it was 1.07; in assay [8] it was 1.15; in [9], 1.12; in [10] it was 1.19; in assay [11], -0.0662. Moreover, the composite z-score in assay [12] came to 0.946; in assay [13] it was 1.52; in assay [14], 1.65; with Lefty1, 1.65; in assay [16], 1.23. Further, the composite Z-score in assay [1] is 0.0077 (inactive). Besides, the z-score in assay [15] is 1.3; in assay [17], -1.11 (inactive).

For `C[C@]1(C(=O)NCc2ccccc2)c2ccccc2C(=O)N(Cc2cc(C(F)(F)F)cc(C(F)(F)F)c2)[C@H]1c1ccc(CO)cc1`, the composite z-score turned out to be 0.157 with Albumin (Bos taurus); 0.154 in assay [2]; 0.0827 in [3]; 0.529 in assay [4]; 0.9 in [5]; 0.158 in assay [6]. In addition, the composite z-score with Sam68 (KHDRBS1) was 1.3; in [7] it was 0.242; in assay [8], 0.677; in [9], -0.152; in assay [10], 1.19; in assay [11], 0.415. Besides, the composite z-score turned out to be 0.749 in [12]; 1.34 in [13]; 1.72 in assay [14]; 0.221 in the assay with Lefty1; 0.322 in assay [16]. In [1], the composite Z-score was -0.471 (inactive). Further, the z-score in [15] is 0.195; in assay [17], -0.543 (inactive).
